Data on nine compounds can be found in PubChem BioAssay.

A short description of test [1]: E. coli DRC41 culture turbidity changes, primary screen, E. coli filamentation inducer project, strain DRC41, OD650, 48 h (AID 1152).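 Note: E. coli MC1000 strain DRC41 lacking acrAB efflux pump and sulA.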 As to conditions: E. coli DRC41 (acrAB sulA), higher = more signal, called active from +8 up or from −8 down.
The nature of test [2]: small-molecule binders of probe aLefty1, primary screen, biochemical, small-molecule microarray, 635/667 nm fluorescence (AID 1153).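 Note: score merges spot fluorescence with signal-to-noise ratio from the scanned slide images.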 As to conditions: higher = more signal.
The nature of test [3]: PSAC antagonists in infected red cells, primary screen, cell-based, P. falciparum Indochina, OD700, 1 h (AID 1154). The conditions noted are these: P. falciparum Indochina infected RBC osmotic lysis, higher = more signal, called active from +8 up or from −8 down.
Test [4] in a line: PSAC antagonists in infected red cells, primary screen, cell-based, P. falciparum Indochina, OD700, 2 h (AID 1155).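 Note: lysis reports solute entry through the parasite surface anion channel PSAC; channel blockers reduce lysis of infected cells.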 The conditions noted are these: P. falciparum Indochina infected erythrocytes, osmotic lysis OD700; higher = more signal, called active from +8 up or from −8 down.
Test [5] in a line: osmotic lysis modulators in infected erythrocytes, primary screen, PSAC antagonist project, cell-based, P. falciparum Indochina, OD700, 3 h (AID 1156). The conditions noted are these: higher = more signal, called active from +8 up or from −8 down.
The nature of test [6]: PSAC antagonists in infected red cells, primary screen, cell-based, P. falciparum Indochina, OD700, 18 h (AID 1157). The conditions noted are these: P. falciparum Indochina infected erythrocytes, osmotic lysis OD700, 18 h; higher = more signal, called active from +8 up or from −8 down.
Test [7] in a line: modulators of S6 phosphorylation in cells, primary screen, cell-based, A549, cytoblot, luminescence, serum-stimulated (AID 1158).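 Note: serum-stimulated A549 lung adenocarcinoma cells; signal is phosphorylated S6 detected by cytoblot immunostaining with HRP secondary.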 As to conditions: A549 phospho-S6 cytoblot, 5 h, higher = more signal.
Test [8] has as its target NADPH oxidase 2 (Homo sapiens) (UniProt P04839). Kind of test: NOX2-dependent H2O2 signal modulators, primary screen, NOX inhibitor project, cell-based, HEK293-NOX2, PMA-stimulated, Amplex Red fluorescence (AID 1159). Note: test concentration not given here. The conditions noted are these: 45 min, higher = more signal, called active from +8 up or from −8 down.
In test [9] the target is NADPH oxidase 4 (Homo sapiens) (UniProt Q9NPH5). The test can be described thus: NOX4-dependent H2O2 signal modulators, primary screen, NOX inhibitor project, cell-based, HEK293-NOX4, tetracycline-induced, Amplex Red fluorescence (AID 1160). The conditions noted are these: 45 min, higher = more signal, called active from +8 up or from −8 down.
Test [10] has as its target NADPH oxidase 5 (Homo sapiens) (UniProt Q96PH1). The test can be described thus: NOX5-dependent H2O2 signal modulators, primary screen, NOX inhibitor project, cell-based, HEK293-NOX5, Amplex Red fluorescence (AID 1161). The conditions noted are these: HEK293-NOX5, ionomycin, 45 min, higher = more signal.
A short description of test [11]: A549 cell viability effects, profiling panel, calcein-AM fluorescence, 48 h, basal (AID 1162). Note: test concentration not given here. As to conditions: higher = more signal.
Test [12] is described as follows: adipocyte viability effects, profiling panel, cell-based, 3T3-L1 adipocytes, calcein-AM fluorescence, 48 h, basal (AID 1163). Note: test concentration not given here. As to conditions: 3T3-L1 adipocytes viability, higher = more signal.
Test [13] can be described thus: HepG2 cell viability effects, profiling panel, calcein-AM fluorescence, 48 h, basal (AID 1164). Note: test concentration not given here. The conditions noted are these: higher = more signal.
Test [14] is described as follows: MM1S cell viability effects, profiling panel, calcein-AM fluorescence, 48 h, basal (AID 1165).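 Note: viability of MM1S multiple myeloma cells under basal unstimulated conditions; test concentration not given here.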 As to conditions: higher = more signal.
Test [15] in a line: basal RPMI8226 viability, no added stimulus, profiling panel, cell-based, calcein-AM fluorescence, 48 h, PK04 Diversity Set (AID 1166).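 Note: cells grown under basal conditions without added stimulus; test concentration not given here.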 The conditions noted are these: RPMI8226 myeloma viability, higher = more signal.
Test [16] is described as follows: basal HepG2 mitochondrial membrane potential changes, profiling panel, cell-based, JC-1 fluorescence, 24 h, 100 nL compound (AID 1167). Note: test concentration not given here. The conditions noted are these: higher = more signal.
Test [17] can be described thus: basal 3T3-L1 adipocyte mitochondrial potential changes, profiling panel, cell-based, JC-1 fluorescence, 3T3-L1 adipocytes, 24 h, 100 nL compound (AID 1168). Note: test concentration not given here. As to conditions: JC-1 mitochondrial fluorescence, higher = more signal, called active from +8 up or from −8 down.
Test [18] can be described thus: basal RPMI8226 mitochondrial membrane potential changes, profiling panel, cell-based, JC-1 fluorescence, 24 h, 100 nL compound (AID 1169). Note: test concentration not given here. As to conditions: RPMI8226 myeloma, JC-1 mitochondrial potential fluorescence, higher = more signal.
A short description of test [19]: basal MM1S mitochondrial membrane potential changes, profiling panel, cell-based, JC-1 fluorescence, 24 h, 100 nL compound (AID 1170). Note: test concentration not given here. The conditions noted are these: higher = more signal.
Test [20] can be described thus: A549 lung cancer cell viability effects, profiling panel, resazurin fluorescence, 24 h, PK04 Diversity Set (AID 1171). Note: test concentration not given here. As to conditions: higher = more signal, called active from +8 up or from −8 down. (Alamar Blue is a resazurin reagent that responds to reducing activity.)

Calls of active or inactive are those of the source.

Chain of NADPH oxidase 4 (Homo sapiens) (Q9NPH5 whole entry, looked up): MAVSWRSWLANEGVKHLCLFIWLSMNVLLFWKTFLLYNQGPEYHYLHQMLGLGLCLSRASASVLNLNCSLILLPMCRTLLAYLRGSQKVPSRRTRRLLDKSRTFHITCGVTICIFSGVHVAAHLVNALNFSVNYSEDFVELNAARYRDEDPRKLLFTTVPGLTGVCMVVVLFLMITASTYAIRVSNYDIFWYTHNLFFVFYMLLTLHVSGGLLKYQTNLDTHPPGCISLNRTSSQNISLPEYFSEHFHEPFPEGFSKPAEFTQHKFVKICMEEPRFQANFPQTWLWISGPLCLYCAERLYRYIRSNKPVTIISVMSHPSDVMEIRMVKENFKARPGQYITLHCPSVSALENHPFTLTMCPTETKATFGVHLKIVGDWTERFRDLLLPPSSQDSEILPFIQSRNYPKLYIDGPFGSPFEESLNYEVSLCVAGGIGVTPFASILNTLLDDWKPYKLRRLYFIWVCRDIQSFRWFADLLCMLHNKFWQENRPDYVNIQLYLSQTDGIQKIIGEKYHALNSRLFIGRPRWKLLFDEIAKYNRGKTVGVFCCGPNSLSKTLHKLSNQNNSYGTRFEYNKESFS
Chain of NADPH oxidase 2 (Homo sapiens) (P04839 whole entry, looked up): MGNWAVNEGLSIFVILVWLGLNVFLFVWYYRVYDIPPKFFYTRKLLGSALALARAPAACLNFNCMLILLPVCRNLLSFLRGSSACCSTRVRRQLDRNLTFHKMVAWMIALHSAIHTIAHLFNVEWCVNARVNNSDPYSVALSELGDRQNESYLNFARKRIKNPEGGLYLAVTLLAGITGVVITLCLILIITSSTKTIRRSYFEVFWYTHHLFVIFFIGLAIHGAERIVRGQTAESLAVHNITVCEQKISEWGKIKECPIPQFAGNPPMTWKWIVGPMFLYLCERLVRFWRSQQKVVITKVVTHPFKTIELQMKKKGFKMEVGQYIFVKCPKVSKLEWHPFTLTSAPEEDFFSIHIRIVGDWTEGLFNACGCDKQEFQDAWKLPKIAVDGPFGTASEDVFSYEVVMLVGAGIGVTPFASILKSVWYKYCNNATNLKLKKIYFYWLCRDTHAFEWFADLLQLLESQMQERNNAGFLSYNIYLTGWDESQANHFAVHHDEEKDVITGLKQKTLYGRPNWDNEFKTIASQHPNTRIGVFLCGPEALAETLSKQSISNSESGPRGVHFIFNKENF
Chain of NADPH oxidase 5 (Homo sapiens) (Q96PH1 whole entry, looked up): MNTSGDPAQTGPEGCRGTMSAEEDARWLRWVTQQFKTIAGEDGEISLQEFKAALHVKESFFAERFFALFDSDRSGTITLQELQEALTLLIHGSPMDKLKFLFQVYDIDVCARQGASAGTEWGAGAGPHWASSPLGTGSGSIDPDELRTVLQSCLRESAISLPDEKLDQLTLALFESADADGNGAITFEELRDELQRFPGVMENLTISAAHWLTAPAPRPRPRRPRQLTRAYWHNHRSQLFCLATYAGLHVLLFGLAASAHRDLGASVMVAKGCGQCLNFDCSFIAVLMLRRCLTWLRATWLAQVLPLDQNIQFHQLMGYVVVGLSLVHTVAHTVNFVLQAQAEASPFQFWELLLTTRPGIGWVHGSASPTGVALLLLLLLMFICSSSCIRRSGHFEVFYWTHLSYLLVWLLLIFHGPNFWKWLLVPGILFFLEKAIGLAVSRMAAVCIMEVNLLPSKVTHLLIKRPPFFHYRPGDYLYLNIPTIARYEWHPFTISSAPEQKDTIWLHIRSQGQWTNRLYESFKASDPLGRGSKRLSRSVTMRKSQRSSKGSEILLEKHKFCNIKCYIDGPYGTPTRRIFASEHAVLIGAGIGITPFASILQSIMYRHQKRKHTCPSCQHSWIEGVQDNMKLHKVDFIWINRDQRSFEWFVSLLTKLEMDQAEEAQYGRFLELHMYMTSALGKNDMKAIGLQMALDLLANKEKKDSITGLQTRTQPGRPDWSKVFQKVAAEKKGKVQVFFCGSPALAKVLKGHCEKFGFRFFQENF

Regarding `NC(=O)NCC#Cc1ccc2c(c1)[C@]1(C(=O)N2)[C@H](C(=O)NC[C@H](O)c2ccccc2)[C@H]2C(=O)O[C@H](c3ccccc3)[C@H](c3ccccc3)N2[C@@H]1c1ccccc1OCCO`, the z-score in test [1] is 2.23 (inactive); in [3], 1.15 (inactive); in [4] it was -0.658 (inactive); in test [5], 0.0336 (inactive); in test [6] it was -2.16 (inactive); in [7], 1.5. Further, the z-score was 0.121 (inactive) in test [8]; -1.95 (inactive) in test [9]; -1.81 in test [10]; -0.321 in test [11]; 1.02 in test [12]; -0.252 in test [13]. In addition, the z-score was 0.325 in test [14]; -0.636 in test [15]; -1.64 in [16]; 1.34 (inactive) in test [17]; -0.0808 in test [18]; -1.01 in test [19]. For the same compound, the z-score in [20] was 1.02 (inactive). The compound also displayed a composite z-score in test [2] of 0.157.

In the case of `COC(=O)[C@@]1(Cc2ccccc2)[C@H]2c3cc(C(=O)N(C)C)n(Cc4ccccc4)c3C[C@H]2CN1C(=O)c1ccccc1`, the z-score in [1] is -1.39 (inactive); in test [3], 1.54 (inactive); in [4] it was 0.488 (inactive); in test [5], 0.775 (inactive); in [6], 0.667 (inactive); in test [7] it was -0.608. The z-score is 0.543 (inactive) in test [8]; -0.0416 (inactive) in test [9]; -0.0705 in test [10]; -1.19 in test [11]; -0.93 in test [12]; -0.775 in test [13]. Moreover, the z-score was -0.143 in [14]; -0.747 in [15]; 1.14 in [16]; -0.655 (inactive) in [17]; 0.599 in [18]; -1.06 in test [19]. Moreover, the z-score in test [20] was -0.407 (inactive). This compound also showed a composite z-score in [2] of 0.177.

For the compound `C=C(CCCC)C(=O)CC[C@H](OC(C)=O)c1ccc(CO)o1`, the z-score in [1] was 0.33 (inactive); in test [3] it was 2.26 (inactive); in test [4] it was -0.43 (inactive); in test [5], 0.25 (inactive); in test [6], -1.8 (inactive); in test [7], 0.612. Besides, the z-score in test [8] was 0.184 (inactive); in [9], 0.209 (inactive); in test [10], -1.32; in test [11], -0.0395; in test [12] it was 1.87; in test [13], -0.576. Moreover, the z-score in test [14] was -1.65; in test [15], -0.0314; in [16], 0.299; in test [17], 1.14 (inactive); in [18], 0.0658; in test [19] it was 0.376. For the same compound, the z-score in test [20] is -0.485 (inactive). Moreover, in test [2], the composite z-score was 0.929.

`Cc1ccc(S[C@]2(C(=O)NCC(C)C)CC(=O)N(Cc3ccccc3)[C@@H]2c2ccc(CO)cc2)cc1`: the z-score in [1] is -0.747 (inactive); in test [3] it was 2.36 (inactive); in [4], 0.522 (inactive); in [5], -0.111 (inactive); in test [6], 0.451 (inactive); in test [7], 0.138. For the same compound, the z-score in test [8] is -0.336 (inactive); in test [9] it was 0.361 (inactive); in test [10] it was 0.499; in test [11], 0.204; in test [12] it was 0.38; in [13], -0.056. For the same compound, the z-score was -1.32 in test [14]; -0.152 in test [15]; -0.135 in test [16]; -0.239 (inactive) in [17]; 0.205 in test [18]; 0.435 in [19]. The z-score in test [20] was 1.23 (inactive). The composite z-score in test [2] was 0.171.

On to `CCCCC(=O)N(Cc1ccccc1F)[C@@H]1CC(C(=O)NCCO)=C[C@H](Oc2c(I)cc(CO)cc2OC)[C@H]1O`, for which the z-score is 0.381 (inactive) in test [1]; 5.42 (inactive) in test [3]; 3.13 (inactive) in test [4]; 2.17 (inactive) in test [5]; 1.48 (inactive) in test [6]; 0.245 in test [7]. In addition, the z-score was 1.27 (inactive) in test [8]; 0.438 (inactive) in test [9]; -3.95 in test [10]; -0.435 in [11]; 1.65 in test [12]; -0.765 in [13]. In addition, the z-score in [14] is 0.364; in test [15], -1.7; in test [16], 0.197; in [17], -0.916 (inactive); in [18], -0.325; in test [19], -0.0648. In test [20], the z-score was -0.873 (inactive). The composite z-score in test [2] came to 0.298.

`O=C1OCC=C[C@H]2OC34C=CCN(CCN5CCOCC5)C(=O)[C@H]3N(CCCCCCO)C(=O)[C@@H]4[C@@H]12` (stereo not given in full): the z-score was -0.416 (inactive) in [1]; 4.96 (inactive) in test [3]; 1.32 (inactive) in [4]; 1.21 (inactive) in test [5]; 0.404 (inactive) in test [6]; 1.07 in test [7]. Moreover, the z-score in [8] was 1.51 (inactive); in [9], -0.325 (inactive); in [10] it was 1.92; in [11] it was -0.213; in test [12] it was -0.0626; in [13] it was 0.775. Also, the z-score was 1.56 in test [14]; 0.802 in [15]; -0.00733 in [16]; -0.199 (inactive) in test [17]; 1.11 in test [18]; 0.858 in test [19]. The z-score in [20] was -0.352 (inactive). Also, the composite z-score in test [2] worked out at 0.0253.

With `CCOC(=O)C1=CC[C@@H](c2ccccc2)N(S(=O)(=O)c2ccc(C)cc2)[C@H]1c1ccc(C#N)cc1`, the z-score in test [1] is -1.38 (inactive); in [3], 1.92 (inactive); in test [4] it was 0.858 (inactive); in test [5], 0.224 (inactive); in [6], 0.705 (inactive); in [7] it was -0.882. Also, the z-score in test [8] was 0.428 (inactive); in [9], -1.1 (inactive); in [10] it was 0.0836; in test [11], 0.423; in test [12] it was -0.574; in test [13], -0.178. Also, the z-score in test [14] was -0.306; in test [15], -0.973; in test [16], 0.51; in [17], -1.12 (inactive); in test [18], 0.124; in test [19], -0.725. For the same compound, the z-score in test [20] was 1.39 (inactive). The compound further returned a composite z-score in test [2] of 0.161.

As to `C=CCN1C(=O)[C@]2(Cc3ccccc31)N=C(c1ccc(OCCCO)cc1)O[C@@H]2c1ccccc1`, the z-score in [1] is -3.11 (inactive); in [3] it was 26 (active); in test [4], 19.4 (active); in [5], 1.09 (inactive); in test [6] it was 3.1 (inactive); in test [7] it was 0.253. The z-score in [8] was -1.42 (inactive); in test [9], 0.273 (inactive); in [10], -0.785; in test [11], -0.686; in test [12], -0.201; in test [13] it was -0.377. In addition, the z-score in test [14] was -0.9; in test [15] it was -3.41; in test [16] it was -0.844; in [17] it was 1.83 (inactive); in test [18], -1.11; in test [19] it was -0.672. Moreover, the z-score in [20] is -2.13 (inactive). In test [2], this compound gave a composite z-score of 0.165.

Turning to `O=C(NCCN1CCOCC1)[C@@H]1c2ccccc2C(=O)N(Cc2cc(F)cc(C(F)(F)F)c2)[C@H]1c1ccc(CO)cc1`, the z-score in [1] was -0.61 (inactive); in test [3], 3.37 (inactive); in test [4], 0.298 (inactive); in [5], 0.884 (inactive); in test [6] it was 0.0839 (inactive); in [7], -0.287. In addition, the z-score was 1.44 (inactive) in test [8]; 1.12 (inactive) in [9]; 2 in test [10]; 1.22 in [11]; 0.767 in test [12]; 1.2 in test [13]. In addition, the z-score in test [14] is 0.34; in test [15], -0.671; in [16] it was 1.97; in [17], 0.13 (inactive); in test [18], 0.738; in test [19], -0.119. For the same compound, the z-score in test [20] is 0.935 (inactive). The compound also registered a composite z-score in test [2] of -0.0492.
